Source: PubChem BioAssay (several laboratories)
The list is not random: actives were taken first. Their share in the collection is about 4.8%.
Mdm2 MdmX PPI – inhibitors of human Mdm2/MdmX interaction. inhibition, % at 8 µM. O15151+Q00987. AID 485346. hit rate 3% among 330,000. SaOS-2 split-luciferase Mdm2/MdmX complementation, luminescence;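 active = inhibition of at least 50% at 8 µM in the primary screen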
MPTP block – permeability transition pore inhibition. isolated mouse mitochondria, Ca2+ swelling absorbance, 30 min. inhibition, % at 10 µM. hit rate 1.4% among 360,000;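 active = inhibition of 50% or more, scaled per plate between neutral and stimulator controls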;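 note: 0% = DMSO wells given calcium and 100% = 1 mM EGTA wells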
Beta apoptosis – blocks beta cell apoptosis; INS-1E cytokine-induced death, ATP luminescence, 48 h; percent of positive-control rescue, neutral wells zero; protection from apoptosis, % (concentration not given with the values); hit rate 0.8% among 300,000; AID 435005;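 active = Every replicate reaches about 75%, or at least half do and their mean reaches it too, limit read from the data; inconclusive = At least half of replicates reach the limit but their mean does not; inactive = Under half of replicates reach the limit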;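 note: 0% = cytokine-treated negative control wells and 100% = positive control rescue; higher means more ATP so stronger rescue from cytokine killing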
CSC inhib – cancer stem cell inhibition; hit rate 1.1% among 300,000; AID 2717; cancer stem cell-like cells viability, luminescence; inhibition, % at 7.5 µM; in the data active = inhibition above about 75%; inconclusive = no clear call, values can overlap the other calls; tested in HMLE shEcad cells
Calb FLC – affects C. albicans growth with fluconazole | C. albicans CaCi-2 (fluconazole-resistant clinical isolate) + fluconazole, Alamar Blue growth, 48 h | growth inhibition, % (no concentration beside the values) | hit rate 0.57% among 300,000 | AID 1979;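 active = growth inhibition above about 58% in most replicates, limit read from the data, passing the limit was not always enough; inconclusive = exactly half the replicates above a set limit; inactive = most replicates below a set limit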;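 note: all wells also contain fluconazole at 8 µg/ml as a sub-toxic cotreatment; 0% = median of DMSO wells and 100% = median of geldanamycin control wells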
Mdm2-MdmX conf – human Mdm2/MdmX binding inhibition, confirmed; hit rate 55% among 10,000; luminescent assay; AID 489028; shares compounds with Mdm2 MdmX PPI; inhibition, % at 8 µM; in the data active = inhibition above about 40%
FLuc counter – inhibits full-length luciferase, flagging false Mdm2/MdmX hits; shares compounds with Mdm2 MdmX PPI; SaOS-2 full-length luciferase counterscreen, luminescence; hit rate 77% among 6,200; inhibition, % at 8 µM;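 active = mean inhibition at 8 µM reaching about 37%, which flags the compound as non-specific, limit read from the data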;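 note: p53-null SaOS-2 cells with luciferase driven by a doxycycline-inducible promoter; compound on cells about two nights before reading with doxycycline added after day one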
Starred values were filed as active, the others as inactive; ? = inconclusive; · = no result given.

SMILES	Mdm2 MdmX PPI	MPTP block	Beta apoptosis	CSC inhib	Calb FLC	others
O=C(Nc1ccccc1)C1CCCN1S(=O)(=O)c1ccc(Br)cc1 (stereo unspecified)	14	-2	4	-6	-12
CC1=C(C(=O)OC(C)C)C(c2ccc3c(c2)OCO3)NC(=O)N1 (stereo unspecified)	-17	2	-1	12	-6
CCOc1cccc(C2C(C#N)=C(N)Oc3cc(C)[nH]c(=O)c32)c1OCC (stereo unspecified)	27	1	-12	-5	0
Cc1ccc(S(=O)(=O)N2c3ccccc3OCC2c2ccccc2)cc1 (stereo unspecified)	56*	0	-2	63	23	Mdm2-MdmX conf=58*;FLuc counter=55*
COc1ccc(N=C2NC(=O)/C(=C/c3ccc(O)c(OC)c3)S2)cc1	45	-22	36	49	50
CC(CCN1C(N(C)C)=NC[C@@H]1C)c1ccccc1 (stereo partly specified)	8	0	0	2	·
C=CC[C@H](CC(=O)N(CCO)Cc1ccccc1)C(=O)N[C@@H](C)COC(=O)[C@@H](CC=C)Cc1ccc(F)cc1	-7	0	-15	0	·
Cc1[nH]nc2nc(SCC(=O)NCCC3=CCCCC3)n(-c3ccc(Br)cc3)c(=N)c12	91*	0	93*	56	2	Mdm2-MdmX conf=47*;FLuc counter=31
CC(C)(C)OC(=O)N1CCCN(C(c2ccnc3ccccc23)c2nnnn2-c2ccc3c(c2)OCCO3)CC1 (stereo unspecified)	·	-1	·	·	·
NCCCNc1nc(N)c([N+](=O)[O-])c(NC2CCCCC2)n1	73*	0	-20	15	15	Mdm2-MdmX conf=70*;FLuc counter=56*
CC(C)=CC(=O)N1CCC(N2CCC(C(=O)NCC3CCCO3)CC2)CC1 (stereo unspecified)	-15	0	14	-10	1
CCC(=O)N1CCN(c2ccc(Cl)cc2NC(=O)c2cccc([N+](=O)[O-])c2)CC1	55*	0	4	-3	-1	Mdm2-MdmX conf=6
O=C(c1cccs1)c1no[n+]([O-])c1C(=O)c1cccs1	95*	0	47	-8	15	Mdm2-MdmX conf=-1
CCOC(=O)C1=C(C)NC(C)=C(C(=O)OCC)C1/C=C/c1ccccc1OC	48	3	-11	13	-10
COCc1c(C(C)C)nc(C(C)C)c(/C=C/[C@@H](O)C[C@@H](O)CC(=O)O)c1-c1ccc(F)cc1	·	·	46	106*	112*
Cc1ccc(S(=O)(=O)c2nc(S(=O)(=O)c3ccccc3)sc2N2CCN(C)CC2)cc1	61*	1	·	·	-8	Mdm2-MdmX conf=47*;FLuc counter=24
CC(C)CNC(=O)C1(C)CCCN1C(=O)C(C)(C)Oc1ccc(Cl)cc1 (stereo unspecified)	·	0	·	·	·
CCc1cc2cc3c(cc2nc1SCC(=O)Nc1nccs1)OCO3	71*	3	17	-8	10	Mdm2-MdmX conf=20
Cc1cccc(C)c1NC(=O)C1c2ccccc2OCC(=O)N1CCc1ccccc1 (stereo unspecified)	·	0	·	·	·
c1ccc(-n2ncc3c(N4CCCCC4)ncnc32)cc1	51*	-1	-2	3	-9	Mdm2-MdmX conf=53*;FLuc counter=160*
COc1ccc([C@H]2CC(=O)C[C@@H](CCn3cc(Cc4ccccc4)nn3)O2)cc1	·	0	·	·	·
COc1ccc([C@@H]2[C@@H]3C(=O)N(C(C)(C)C)C(=O)[C@@H]3[C@]3(CC(C)C)C(=O)N(c4ccc(C(F)(F)F)cc4)C(=O)N23)cc1	74*	24	9	-6	8	Mdm2-MdmX conf=76*;FLuc counter=35
N#C/C(=N\O)c1nc2ccccc2s1	18	1	-4	9	25
COc1ccc(C2CN=NC23CCc2ccccc2C3=O)cc1 (stereo unspecified)	66*	0	14	61	6	Mdm2-MdmX conf=53*;FLuc counter=89*
Cc1c(O)ccc(/C=N/Nc2nc(-c3cccnc3)nc3ccccc23)c1O	66*	10	24	48	0	Mdm2-MdmX conf=59*;FLuc counter=70*
SMILES	Mdm2 MdmX PPI	MPTP block	Beta apoptosis	CSC inhib	Calb FLC	others
Cc1cc(Cl)ccc1OCC(=O)NCc1ccncc1	8	1	5	-8	1
Cc1ccsc1/C=C1/C(=O)NN(c2ccccc2)C1=O	13	1	3	9	-64
COc1cc([C@@H]2c3cc4c(cc3[C@@H](O)[C@H]3COC(=O)[C@H]23)OCO4)cc(OC)c1O[Si](C)(C)C(C)(C)C	71*	3	1	127*	6	Mdm2-MdmX conf=37;FLuc counter=81*
CCN(c1ccc(OC)cc1)S(=O)(=O)c1ccc(-c2cc(C)no2)s1	57*	-1	4	-19	7	Mdm2-MdmX conf=48*;FLuc counter=59*
O=C(Cc1csc(Nc2nc(=S)[nH]c3ccccc23)n1)NCc1ccccc1Cl	92*	0	62	·	13	Mdm2-MdmX conf=-11
O=C1C=C(c2cccs2)C[C@H](c2ccccc2)[C@H]1n1nnc([N+](=O)[O-])n1	74*	-2	101*	149*	-10	Mdm2-MdmX conf=54*;FLuc counter=172*
O=c1c2c3c(sc2nc(N2CCNCC2)n1-c1cccc(Cl)c1)CCCCC3	67*	·	5	17	2	Mdm2-MdmX conf=27
Cc1ccc(SC[C@H](C)CN2CCC(NC(=O)OCc3ccccc3)CCC2=O)cc1 (stereo partly specified)	·	-1	·	·	·
CCC(=O)NC(c1ccc(OC)cc1)c1c(O)ccc2ccccc12 (stereo unspecified)	63*	3	12	57	-1	Mdm2-MdmX conf=62*;FLuc counter=71*
O=C(Nc1cccc(C(=O)N2CCOCC2)c1)C1CCCCC1	·	0	·	·	·
CCCC/C(C)=N/NC(=O)CN(c1ccc(Br)cc1)S(=O)(=O)c1ccccc1	-13	0	-4	-6	2
OCCCn1c(C2CCCN2c2nc(-c3ccc(Cl)cc3)cs2)nc2cc(Cl)c(N3CCCCC3)cc21 (stereo unspecified)	73*	1	-13	13	0	Mdm2-MdmX conf=19
O=C(CCCSc1nc(-c2ccco2)cc(C(F)(F)F)n1)Nc1ccc2c(c1)OCO2	24	1	3	36	-16
Nc1ncc(-c2nnnn2-c2ccc(Cl)cc2)c(-c2ccc(Cl)cc2)n1	57*	0	11	58	6	Mdm2-MdmX conf=68*;FLuc counter=46*
O=C(CNC(=O)C(c1ccccc1)c1ccccc1)N/N=C\c1cccc(O)c1	-6	1	-2	3	-2
CC(Nc1nc(-c2ccccc2)nc2ccccc12)c1ccccc1 (stereo unspecified)	13	3	6	?	-5
Cn1c2ccccc2c(=O)c2c(=O)n(-c3ccccc3)c(-c3ccc(C(C)(C)C)cc3)nc21	89*	18	8	-18	18	Mdm2-MdmX conf=79*;FLuc counter=55*
COc1ccccc1C(=O)NC(=O)COC(=O)c1cnccn1	·	-1	·	·	·
COc1ccc2oc(C(=O)Nc3ccc(S(=O)(=O)N(C)C4CCN(C)CC4)cc3)c(C)c2c1	96*	-1	24	8	10	Mdm2-MdmX conf=46*;FLuc counter=47*
Clc1ccc(CSc2nncn2-c2ccc3c(c2)OCCO3)cc1	51*	2	0	75	-2	Mdm2-MdmX conf=60*;FLuc counter=48*
Cc1ccccc1NC(=O)Cc1nnc(NC(=O)Nc2ccccc2F)s1	77*	2	1	15	3	Mdm2-MdmX conf=10
COc1ccccc1C(=O)N/N=C/c1c[nH]c2ccccc12	-16	0	1	0	1
Cc1ccccc1NC(=O)Cn1cnc2c(oc3ccccc32)c1=O	-2	0	0	-5	1
COC(=O)c1ccccc1S(=O)(=O)N1CCC(NC(=O)C(Cc2cccc(OC)c2OC)NC(C)=O)CC1 (stereo unspecified)	4	-1	·	·	0
CC(C)c1nc(SCC(=O)NC2CCCC2)c2ccccc2n1	13	-1	0	1	-10
O=C(N/N=C/c1sc(N2CCOCC2)nc1-c1ccccc1)c1cccc(S(=O)(=O)N2CCCC2)c1	79*	0	107*	26	88*	Mdm2-MdmX conf=72*;FLuc counter=41*
O=C(/C=C/NNC(=O)c1ccccc1)c1ccc(Br)cc1	25	1	8	17	-27
COc1ccc(C(=O)NC2CCCc3c2cnn3-c2cc(F)cc(F)c2)c(OC)c1OC (stereo unspecified)	53*	-2	3	26	3	Mdm2-MdmX conf=47*;FLuc counter=57*
